# Results taken from PubChem BioAssay (NCI).
# About 79,000 compounds went through this panel and 15% of them were active in at least one assay; those are over-represented in the sample as a whole. Values without a mark were called inactive. Active and inactive are the calls of the source. Rule as the data show it: active = growth inhibition above about 70%; inactive = the rest.
# Experiments:
# [1] = NCI Yeast Anticancer Drug Screen. Data for the rad50 strain (AID 155);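 also: 0% = growth of vehicle-only cultures of the same strain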; conditions: S. cerevisiae rad50 strain growth inhibition, active compounds read high
# Method in brief: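 Yeast carrying a defined DNA repair defect were exposed to test compounds, and growth was compared with vehicle-treated controls to give percent inhibition.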
# [2] = NCI Yeast Anticancer Drug Screen. Data for the mec2-1 strain (AID 157); conditions: S. cerevisiae mec2-1 strain, active compounds read high
# Method in brief: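 Each compound was tested on mec2-1 yeast, a strain altered in DNA damage repair or cell cycle control. Growth inhibition is reported relative to vehicle.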
# [3] = NCI Yeast Anticancer Drug Screen. Data for the sgs1 mgt1 strain (AID 161);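 also: 0% = growth of cultures given vehicle only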; conditions: S. cerevisiae sgs1 mgt1 strain, active compounds read high
# Method in brief: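 Genetically altered yeast, compound exposure, growth inhibition relative to vehicle.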
# [4] = NCI Yeast Anticancer Drug Screen. Data for the cln2 rad14 strain (AID 165);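 also: 0% = growth equal to vehicle treated cultures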; conditions: S. cerevisiae cln2 rad14 strain, active compounds read high
# Method in brief: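 Test compounds were added to cln2 rad14 yeast cultures; inhibition of growth was then determined by comparison with vehicle treatment.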
# [5] = NCI Yeast Anticancer Drug Screen. Data for the bub3 strain (AID 167); conditions: S. cerevisiae bub3 mutant strain, active compounds read high
# Method in brief: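 Compounds were applied to a genetically altered yeast strain carrying a cell-cycle control defect. Growth inhibition was scored against vehicle-treated controls.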
# [6] = NCI Yeast Anticancer Drug Screen. Data for the mlh1 rad18 strain (AID 175); conditions: S. cerevisiae mlh1 rad18 strain growth inhibition, active compounds read high
# Method in brief: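 Inhibition values reflect reduced growth of mutant yeast versus vehicle-treated controls following compound exposure; the mutations affect DNA damage repair.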
# [7] = at 5.0 µM (retest, dose inferred, filed as 0.5)
# [8] = at 50.0 µM (retest, dose inferred, filed as 5.0)
SMILES,"growth inhibition [1, 7]","growth inhibition [1, 8]",growth inhibition ([1]; at 50.0 µM),"growth inhibition [2, 7] [%]","growth inhibition [2, 8]",growth inhibition ([2]; at 50.0 µM),"growth inhibition [3, 7] [%]","growth inhibition [3, 8]",growth inhibition ([3]; at 50.0 µM),"growth inhibition [4, 7] [%]","growth inhibition [4, 8]",growth inhibition ([4]; at 50.0 µM),"growth inhibition [5, 7] [%]","growth inhibition [5, 8]",growth inhibition ([5]; at 50.0 µM),"growth inhibition [6, 7] [%]","growth inhibition [6, 8]",growth inhibition ([6]; at 50.0 µM)
COCc1ccc([N+](=O)[O-])o1,17%,89% (active),71.5% (active),1,35%,21.6%,11,76% (active),78.7% (active),6,24%,7.65%,2,36%,1.2%,17,84% (active),66.2%
CCCCCCCCCCCC(=O)Oc1c(Cl)c(Cl)c(C#N)c(Cl)c1Cl,5%,0%,70.7% (active),2,3%,23.4%,5,7%,60.9%,12,-1%,48.6%,1,-1%,8.7%,5,13%,86.7% (active)
Nc1ncnc2c1ncn2CC(O)CN(CCO)CCO (configuration not stated) (tested in a mixture with another compound),-24%,-1%,-5%,-10,-7%,-3.15%,-11,-3%,-12.1%,-12,4%,18.8%,7,15%,2%,-15,-17%,22.2%
CCOC(=O)C(=Cc1ccc(OC)cc1)C(=O)OCC,0%,62%,39.6%,-1,70% (active),52.4%,-3,65%,55.6%,1,57%,5.95%,18,86% (active),68.8%,-1,77% (active),66.5%
CCCCCCCCCCCC(=O)N(CC)CC,-3%,99% (active),99.8% (active),1,99% (active),99.9% (active),-4,100% (active),99.8% (active),-1,99% (active),99% (active),2,100% (active),99.7% (active),14,99% (active),99.8% (active)
CCN1C2=NCCN2S(=O)(=O)c2ccccc21,5%,11%,-14.4%,9,9%,-4.45%,8,14%,-27.9%,14,10%,-20.6%,13,11%,-22.1%,20,13%,-5.3%
COc1ccc2cc3c4cc(OC)c(OC)cc4ccn3c2c1,3%,65%,33.1%,-1,58%,15.3%,16,81% (active),62.4%,5,71% (active),80% (active),-1,84% (active),24.2%,12,88% (active),91.5% (active)
COc1ccc(CSC(=S)Nc2ccc(Cl)cc2Cl)cc1,6%,98% (active),99.2% (active),5,99% (active),99.3% (active),8,99% (active),99.3% (active),-24,96% (active),98.7% (active),-6,97% (active),99% (active),3,98% (active),98.8% (active)
CC(CN1CCCCCCC1)C(c1ccccc1)c1ccccc1 (configuration not stated),2%,81% (active),66.3%,-3,76% (active),61.8%,7,98% (active),94.1% (active),-5,73% (active),96.2% (active),-2,87% (active),98.5% (active),-3,89% (active),86.5% (active)
O=C(O)/C(=C/c1ccccc1)c1ccc2ccccc2c1Br,11%,99% (active),99.6% (active),1,100% (active),99.7% (active),7,100% (active),99.7% (active),-18,99% (active),99.2% (active),-10,99% (active),99.7% (active),33,99% (active),99.7% (active)
Cc1ccc(S(=O)(=O)C(C#N)(CCC(=O)/C=C/c2ccccc2)CCC(=O)/C=C/c2ccccc2)cc1,1%,6%,16.2%,-4,35%,2.35%,2,-2%,26.9%,3,4%,77.3% (active),-3,-2%,-9.3%,1,-28%,20%
CCC(/C=C/C(C)C1CCC2C3CC=C4C/C(=N/NC(N)=O)CCC4(C)C3CCC12C)C(C)C (configuration not stated),-7%,6%,9.95%,-3,2%,9.3%,-3,-5%,50.9%,-7,-9%,-1.15%,-3,2%,24.1%,-3,5%,28.9%
Cc1ccc(C)c(C(=O)/C=C/C(=O)O)c1,29%,100% (active),52.5%,22,99% (active),70.7% (active),32,100% (active),61.5%,15,99% (active),40.6%,27,98% (active),64.1%,42,98% (active),65.1%
O=C1/C(=N/N=C(c2ccccc2)c2ccccc2)c2ccccc2-c2ccccc21,7%,65%,60.9%,1,14%,0.45%,-1,23%,-2.6%,2,-5%,0.15%,7,27%,8.5%,7,44%,72.3% (active)
Clc1ccc(C2=C(c3ccccc3)C(c3ccc(Cl)cc3)N3C(=N[C@H]4CCCC[C@@H]43)N2)cc1 (some centres not stated),4%,15%,88.2% (active),9,7%,88.4% (active),-14,-27%,89.3% (active),-1,-5%,90% (active),-1,-1%,87.7% (active),7,7%,91.5% (active)
CCCCCC(C)(C)N=C=S,3%,0%,7%,-1,2%,-1.65%,-1,-3%,-1.85%,5,1%,10.3%,1,0%,8.3%,-5,1%,-5.6%
CN(C)CCOc1cc2c(c3ccccc13)-c1ccccc1C2=O,93% (active),99% (active),99.7% (active),14,99% (active),99.3% (active),20,100% (active),99.4% (active),12,96% (active),99% (active),6,99% (active),99.6% (active),21,100% (active),99.1% (active)
CC(=O)NC(C)(C)C1CCC(C)=C(c2ccccc2)C1 (configuration not stated),-10%,2%,32.8%,-9,-5%,-17.6%,5,8%,67.2%,19,44%,18.6%,17,29%,27.6%,-3,29%,-21.2%
COC(=O)[C@@]12OC[C@]34[C@H]([C@@H](O)[C@@H]1O)[C@@]1(C)CC(=O)C(O)=C(C)[C@@H]1C[C@H]3OC(=O)[C@H](OC(=O)C(Cc1ccccc1)NC(=O)OC(C)(C)C)[C@@H]24 (some centres not stated),24%,73% (active),85.8% (active),26,68%,79.2% (active),27,82% (active),86.8% (active),33,78% (active),85.9% (active),31,80% (active),83.3% (active),3,58%,-65.6%
